Inconclusive results are not listed. Where a call stands in place of a potency, no number is given. Activity calls are given as the source filed them. Calls follow the shape of the dose curve; as a rule, active = well fitted cell-killing curve with a large enough effect; inconclusive = small, poorly fitted or top-dose-only effect; inactive = flat fitted curve, though single readings scatter.

These results are taken from PubChem BioAssay (NCATS).
Potency is read from the fitted curve at half-maximal effect.

The assay is described as follows: Cell Viability - LYMP1-002 - Assay at 40 hr (AID 994). Also: nearly all actives have a fitted effect of over 60% in size. To be noted: LYMP1-002 lymphoblastoid cell viability; series mostly up to 92.2 µM. An excerpt:
NIH Chemical Genomics Center [NCGC]
NIH Molecular Libraries Screening Centers Network [MLSCN]
National Institutes of Environmental Health Sciences [NIEHS]
National Toxicology Program [NTP]
We have developed a 1536-well cell-based assay for quantitative high throughput screening (qHTS) against a number of cell lines to determine in vitro cytotoxicity of small molecules. This particular assay uses a human lymphoblastoid cell line (LYMP1-002) purchased from Coriell Institute for Medical Research.
NCGC Assay Protocol Summary:
The CellTiter-Glo luminescent cell viability assay (Promega) is a homogeneous method to measure the number of viable cells in culture. The end point readout of this assay is based on quantitation of intracellular ATP, an indicator of metabolic activity, using the luciferase reaction. Luciferase catalyzes the oxidation of beetle Luciferin to oxyluciferin and light in the presence of ATP. The luminescent signal is proportional to amount of ATP present.
Using the CellTiter-Glo luminescent cell viability assay, the amount of cellular ATP was measured in the lymphoblastoid cell line with complete culture medium following compound treatment for 40 hours. The assay was performed in opaque white Kalypsys 1536-well plates. In the screen, tetraoctylammonium bromide was used as positive control. Library compounds were measured for their ability to cause acute toxicity in the cell line, as reflected by a decrease in intracellular ATP levels, in a concentration-dependent manner. […] AC50 values were determined from concentration-response data modeled with the standard Hill equation.
qHTS protocol for CellTiter Glo lymphoblastoid cellular assay
[Step] [Parameter] [Value] [Description]
1. Reagent; 5 uL; 2500 lymphoblastoid cells/well
2. Time; 5 hr; 37 C incubation
4. Controls; 23 nL; Tetraoctylammonium bromide 6.4pM to 92 uM
5. Time; 40 hr; 37 C incubation
6. Reagent; 5 uL; CellTiter Glo reagent
7. Time; 30 min; Room Temperature
8. Detection; Luminescence; Viewlux plate reader
Keywords: cell viability, cytotoxicity, lymphoblastoid cell line, luminescence, NTPHTS, NTPHTS_NCGC, NIEHS, DSSTox, MLSMR, MLSCN, NIH Roadmap, qHTS, NCGC
As to `Oc1ccc(O)c2c(O)cccc12`, the Potency result is “inactive”. `c1ccc(SCCSc2ccccc2)cc1`: the Potency entry was “inactive”. To `C=CC(=O)OCCCCCCOC(=O)C=C` belongs 39.8 µM (active); to `CCNC(=S)NCC`, “inactive”. In the case of `C=CC(C)(O)CCCC(C)CCCC(C)CCCC(C)C` (stereo not given), the Potency entry is “inactive”. The value for `C/C(Cl)=C/CCl` was “inactive”.

For the compound `S=C(NC1CCCCC1)NC1CCCCC1`, the Potency entry is “inactive”. Turning to `CCCCC(CC)COP(=O)(OCC(CC)CCCC)OCC(CC)CCCC` (stereo not given), the Potency entry was “inactive”. To `Brc1cc(Br)c(Oc2cc(Br)c(Br)cc2Br)cc1Br` belongs “inactive”; to `Nc1cnn([C@@H]2O[C@H](CO)[C@@H](O)[C@H]2O)c(=O)n1`, “inactive”; to `OCC(CBr)(CBr)CBr`, “inactive”. To `CC(=O)c1ccc(Cl)c(Cl)c1Cl` belongs “inactive”.

On to `Nc1cc([N+](=O)[O-])ccc1O`, for which the Potency result is “inactive”. The value for `CCCCC(CC)COC(=O)COc1ccc(Cl)cc1Cl` (stereo not given) was “inactive”; that for `c1ccc(Nc2cccc3ccccc23)cc1` was “inactive”. On to `C1CCCNCC1`, for which the Potency entry is “inactive”. To `CC1=C(/C=C/C(C)=C/C=C/C(C)=C/C=O)C(C)(C)CCC1` belongs 50.1 µM (active); to `Cc1ccc(S(N)(=O)=O)cc1`, “inactive”; to `Cc1ccc(N)cc1[N+](=O)[O-]`, “inactive”.

`C=Cc1cccc(C)c1`: the Potency entry is “inactive”. To `Nc1cc(C(=O)O)c(O)c(S(=O)(=O)O)c1` belongs “inactive”. To `Oc1c(Cl)cc(Cl)c(Cl)c1Cl` belongs “inactive”; to `CC(C)OCC1CO1` (stereo not given), “inactive”; to `C=C(C#N)C(=O)OCC`, “inactive”. To `CC(C)(C)C(=O)C1C(=O)c2ccccc2C1=O` belongs “inactive”; to `Clc1nc2ccccc2nc1Cl`, “inactive”; to `O=C(O)c1ccc([N+](=O)[O-])cc1`, “inactive”. `CC(CCC(=O)O)(c1ccc(O)cc1)c1ccc(O)cc1`: the Potency result was “inactive”. As to `Cc1ccccc1OCC1CO1` (stereo not given), the Potency entry was “inactive”. To `O=[N+]([O-])c1cc(Cl)c(Cl)c(Cl)c1Cl` belongs “inactive”; to `CC(C)S`, “inactive”; to `CCCCNCC`, “inactive”. Regarding `CCCCOC(=O)COc1ccc(Cl)cc1Cl`, the Potency entry is “inactive”.

In the case of `Oc1cc2c(cc1O)[C@H]1c3ccc(O)c(O)c3OC[C@@]1(O)C2`, the Potency is 50.1 µM (active). The value for `Nc1ccc(-c2ccc(N)c(O)c2)cc1O` was “inactive”. To `CC(=O)OC(C(=O)c1ccccc1)c1ccccc1` (stereo not given) belongs “inactive”; to `O=[N+]([O-])c1cc(N(CCO)CCO)ccc1NCCO`, “inactive”.

Turning to `C=C1CC[C@H](O)C/C1=C/C=C1\CCC[C@]2(C)[C@@H]([C@H](C)CCCC(C)C)CC[C@@H]12`, the Potency was 50.1 µM (active).

Take `O=C(OCc1ccccc1)c1ccccc1O`: the Potency entry is “inactive”. Turning to `CC(C)COC(=O)COc1cc(Cl)c(Cl)cc1Cl`, the Potency result is “inactive”.
